In PubChem BioAssay AID1159580 (chemical genetic matrix, 2015):
Hit rate of the full screen: of about 5,500 compounds, about 2,000 (36%) were called active. About 18% were inconclusive and are not listed. This is one part of the list. A number with no mark means an inactive call. No stated cut-off is given here; in the data, active means normalized growth mostly below about 0.91 (no sharp cut-off); inconclusive means no clear call, values can overlap the other calls; inactive means mostly above about 0.92.

Assay: chemical genetic growth profiling, strain panel (AID 1159580);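 further: tested at 20 µM; growth read once vehicle control cultures reached saturation at 30 °C; 1 = growth at the plate median or of vehicle wells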
Details: growth OD

SMILES: O=C(O)c1ccccc1-c1c2cc(Br)c(=O)cc-2oc2[c]([Hg])c(O)c(Br)cc12
- normalized growth (S. cerevisiae deletion strains, locus YKL009W, strain mrt4, stronger effect = lower value): 0.924
- normalized growth (S. cerevisiae deletion strains, locus YKL068W, stronger effect = lower value): 0.565 (active)
- normalized growth (S. cerevisiae deletion strains, locus YKL085W, strain MDH1 (second series), stronger effect = lower value): 0.0686 (active)
- normalized growth (S. cerevisiae deletion strains, locus YKL085W, strain MDH1, stronger effect = lower value): 0.0686 (active)
- normalized growth (S. cerevisiae deletion strains, locus YKL160W, strain elf1, stronger effect = lower value): 0.0872 (active)
- normalized growth (S. cerevisiae deletion strains, locus YKL190W, strain CNB1, stronger effect = lower value): 0.575 (active)
- normalized growth (S. cerevisiae deletion strains, locus YKR001C, strain vps1, stronger effect = lower value): 0.101 (active)
- normalized growth (S. cerevisiae deletion strains, locus YKR026C, strain gcn3, stronger effect = lower value): 1.05
- normalized growth (S. cerevisiae deletion strains, locus YKR091W, strain srl3, stronger effect = lower value): 1.04
- normalized growth (S. cerevisiae deletion strains, locus YLL001W, strain dnm1, stronger effect = lower value): 1.03
- normalized growth (S. cerevisiae deletion strains, locus YLL026W, stronger effect = lower value): 1.04
- normalized growth (S. cerevisiae deletion strains, locus YLL041C, strain sdh2, stronger effect = lower value): 1.02
- normalized growth (S. cerevisiae deletion strains, locus YLR027C, strain aat2, stronger effect = lower value): 1.04
- normalized growth (S. cerevisiae deletion strains, locus YLR039C, strain RIC1, stronger effect = lower value): 0.949
- normalized growth (S. cerevisiae deletion strains, locus YLR058C, strain SHM2, stronger effect = lower value): 0.992
- normalized growth (S. cerevisiae deletion strains, locus YLR102C, strain apc9, stronger effect = lower value): 0.081 (active)
- normalized growth (S. cerevisiae deletion strains, locus YLR113W, strain HOG1, stronger effect = lower value): 0.485 (active)
- normalized growth (S. cerevisiae deletion strains, locus YLR221C, strain rsa3, stronger effect = lower value): 1
- normalized growth (S. cerevisiae deletion strains, locus YLR258W, strain gsy2, stronger effect = lower value): 1.04
- normalized growth (S. cerevisiae deletion strains, locus YLR262C, strain YPT6 (second series), stronger effect = lower value): 1.09
- normalized growth (S. cerevisiae deletion strains, locus YLR262C, strain YPT6, stronger effect = lower value): 0.68
- normalized growth (S. cerevisiae deletion strains, locus YLR268W, strain sec22, stronger effect = lower value): 0.106 (active)
- normalized growth (S. cerevisiae deletion strains, locus YLR320W, strain mms22, stronger effect = lower value): 1.02
- normalized growth (S. cerevisiae deletion strains, locus YLR330W, strain CHS5, stronger effect = lower value): 0.0829 (active)
- normalized growth (S. cerevisiae deletion strains, locus YLR342W, strain FKS1 (second series), stronger effect = lower value): 0.132 (active)
- normalized growth (S. cerevisiae deletion strains, locus YLR342W, strain FKS1, stronger effect = lower value): 1.02
- normalized growth (S. cerevisiae deletion strains, locus YLR357W, strain rsc2, stronger effect = lower value): 1
- normalized growth (S. cerevisiae deletion strains, locus YLR370C, strain arc18, stronger effect = lower value): 1.04
- normalized growth (S. cerevisiae deletion strains, locus YLR371W, strain rom2, stronger effect = lower value): 0.0749 (active)
- normalized growth (S. cerevisiae deletion strains, locus YLR384C, strain iki3, stronger effect = lower value): 1.02
- normalized growth (S. cerevisiae deletion strains, locus YLR418C, strain cdc73, stronger effect = lower value): 0.166 (active)
- normalized growth (S. cerevisiae deletion strains, locus YML016C, strain PPZ1, stronger effect = lower value): 0.0683 (active)
- normalized growth (S. cerevisiae deletion strains, locus YML032C, strain rad52, stronger effect = lower value): 0.99
- normalized growth (S. cerevisiae deletion strains, locus YML120C, strain ndi1, stronger effect = lower value): 1.03
- normalized growth (S. cerevisiae deletion strains, locus YML124C, strain tub3, stronger effect = lower value): 0.779 (active)
- normalized growth (S. cerevisiae deletion strains, locus YMR058W, strain fet3, stronger effect = lower value): 1.02
- normalized growth (S. cerevisiae deletion strains, locus YMR078C, strain ctf18, stronger effect = lower value): 0.484 (active)
- normalized growth (S. cerevisiae deletion strains, locus YMR125W, strain sto1, stronger effect = lower value): 1.02
- normalized growth (S. cerevisiae deletion strains, locus YMR129W, stronger effect = lower value): 1.04
- normalized growth (S. cerevisiae deletion strains, locus YMR205C, strain PFK2, stronger effect = lower value): 1.09
- normalized growth (S. cerevisiae deletion strains, locus YMR223W, strain ubp8, stronger effect = lower value): 0.0739 (active)
- normalized growth (S. cerevisiae deletion strains, locus YMR231W, strain pep5, stronger effect = lower value): 1.03
- normalized growth (S. cerevisiae deletion strains, locus YMR263W, strain SAP30, stronger effect = lower value): 0.943
- normalized growth (S. cerevisiae deletion strains, locus YMR307W, strain GAS1, stronger effect = lower value): 0.228 (active)
- normalized growth (S. cerevisiae deletion strains, locus YNL067W, strain RPL9B, stronger effect = lower value): 0.814 (active)
- normalized growth (S. cerevisiae deletion strains, locus YNL071W, strain lat1, stronger effect = lower value): 1.01
- normalized growth (S. cerevisiae deletion strains, locus YNL128W, strain TEP1, stronger effect = lower value): 0.196 (active)
- normalized growth (S. cerevisiae deletion strains, locus YNL153C, strain GIM3, stronger effect = lower value): 0.89
- normalized growth (S. cerevisiae deletion strains, locus YNL183C, strain NPR1, stronger effect = lower value): 0.513 (active)
- normalized growth (S. cerevisiae deletion strains, locus YNL209W, strain ssb2, stronger effect = lower value): 1.03
- normalized growth (S. cerevisiae deletion strains, locus YNL233W, strain BNI4, stronger effect = lower value): 0.104 (active)
- normalized growth (S. cerevisiae deletion strains, locus YNL248C, strain rpa49, stronger effect = lower value): 1.02
- normalized growth (S. cerevisiae deletion strains, locus YNL250W, strain rad50, stronger effect = lower value): 0.0998 (active)
- normalized growth (S. cerevisiae deletion strains, locus YNL271C, strain bni1, stronger effect = lower value): 0.0638 (active)
- normalized growth (S. cerevisiae deletion strains, locus YNL298W, strain CLA4, stronger effect = lower value): 0.062 (active)
- normalized growth (S. cerevisiae deletion strains, locus YNL307C, strain MCK1, stronger effect = lower value): 0.072 (active)
- normalized growth (S. cerevisiae deletion strains, locus YNL322C, strain KRE1 (second series), stronger effect = lower value): 1.05
- normalized growth (S. cerevisiae deletion strains, locus YNL322C, strain KRE1, stronger effect = lower value): 0.914 (active)
- normalized growth (S. cerevisiae deletion strains, locus YNR049C, strain mso1, stronger effect = lower value): 1.02
- normalized growth (S. cerevisiae deletion strains, locus YNR052C, strain pop2, stronger effect = lower value): 0.937
- normalized growth (S. cerevisiae deletion strains, locus YOL006C, strain TOP1, stronger effect = lower value): 0.153 (active)
- normalized growth (S. cerevisiae deletion strains, locus YOL012C, strain htz1): 0.228
- normalized growth (S. cerevisiae deletion strains, locus YOL147C, strain pex11, stronger effect = lower value): 0.995
- normalized growth (S. cerevisiae deletion strains, locus YOR001W, strain rrp6, stronger effect = lower value): 1.04
- normalized growth (S. cerevisiae deletion strains, locus YOR061W, strain CKA2, stronger effect = lower value): 0.155 (active)
- normalized growth (S. cerevisiae deletion strains, locus YOR069W, strain VPS5, stronger effect = lower value): 0.494 (active)
- normalized growth (S. cerevisiae deletion strains, locus YOR070C, strain gyp1, stronger effect = lower value): 1.02
- normalized growth (S. cerevisiae deletion strains, locus YOR080W, strain dia2, stronger effect = lower value): 1.02
- normalized growth (S. cerevisiae deletion strains, locus YOR083W, strain WHI5, stronger effect = lower value): 1.03
- normalized growth (S. cerevisiae deletion strains, locus YOR106W, strain vam3, stronger effect = lower value): 0.952
- normalized growth (S. cerevisiae deletion strains, locus YOR136W, strain idh2, stronger effect = lower value): 0.0743 (active)
- normalized growth (S. cerevisiae deletion strains, locus YOR144C, strain elg1, stronger effect = lower value): 1.02
- normalized growth (S. cerevisiae deletion strains, locus YOR184W, strain ser1, stronger effect = lower value): 0.143 (active)
- normalized growth (S. cerevisiae deletion strains, locus YOR231W, strain MKK1, stronger effect = lower value): 0.345 (active)
- normalized growth (S. cerevisiae deletion strains, locus YOR265W, strain rbl2, stronger effect = lower value): 1.04
- normalized growth (S. cerevisiae deletion strains, locus YOR270C, strain vph1, stronger effect = lower value): 1.31 [resistant] (active)
- normalized growth (S. cerevisiae deletion strains, locus YOR290C, strain snf2, stronger effect = lower value): 1.07
- normalized growth (S. cerevisiae deletion strains, locus YOR316C, strain cot1, stronger effect = lower value): 0.0634 (active)
- normalized growth (S. cerevisiae deletion strains, locus YPL051W, strain arl3, stronger effect = lower value): 1
- normalized growth (S. cerevisiae deletion strains, locus YPL055C, strain LGE1, stronger effect = lower value): 0.226 (active)
- normalized growth (S. cerevisiae deletion strains, locus YPL078C, strain atp4, stronger effect = lower value): 1.04
- normalized growth (S. cerevisiae deletion strains, locus YPL106C, strain sse1, stronger effect = lower value): 0.909
- normalized growth (S. cerevisiae deletion strains, locus YPL240C, strain hsp82, stronger effect = lower value): 1.03
- normalized growth (S. cerevisiae deletion strains, locus YPL241C, strain CIN2, stronger effect = lower value): 0.987
- normalized growth (S. cerevisiae deletion strains, locus YPL256C, strain CLN2, stronger effect = lower value): 0.487 (active)
- normalized growth (S. cerevisiae deletion strains, locus YPR119W, strain clb2, stronger effect = lower value): 0.0719 (active)
- normalized growth (S. cerevisiae deletion strains, locus YPR141C, strain kar3, stronger effect = lower value): 0.254 (active)
- normalized growth (S. cerevisiae deletion strains, locus YPR163C, strain tif3, stronger effect = lower value): 0.0765 (active)
- normalized growth (S. cerevisiae deletion strains, locus YPR167C, strain met16, stronger effect = lower value): 0.0655 (active)
- normalized growth (S. cerevisiae deletion strains, strain wtn01, stronger effect = lower value): 0.062 (active)
- normalized growth (S. cerevisiae strains, strain wild type, stronger effect = lower value): 0.196 (active)
